Test results: PubChem BioAssay (NCI)
About 83,000 compounds went through this panel and 20% of them were active in at least one assay; those are over-represented in the sample as a whole.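 Testing used 96-well plates and a 48-hour single-concentration exposure. Example: -40 means 40% of the starting cells died.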 The source made the active and inactive calls. The calls were made as follows: active = growth percent below 10; inactive = the rest.

Assays:
Test in all cases: NCI-60 one-dose screen, 48 h (100 = growth as untreated, 0 = no growth, -100 = all killed)
Settings in all cases: 10 µM unless noted
[1] = test system: NCI-H23 lung
[2] = test system: NCI-H226 lung
[3] = test system: NCI-H322M lung
[4] = test system: HOP-62 NSCLC
[5] = test system: NCI-H460 lung
[6] = test system: HOP-92 NSCLC
[7] = test system: NCI-H522 lung
[8] = test system: A549/ATCC NSCLC
[9] = test system: 786-0 renal
[10] = test system: COLO 205 colon

Measured: growth

COc1cc(-c2nc(SCc3ccc(C)cc3)[nH]c(=O)c2C#N)ccc1OCc1ccccc1
inactive: [1] 106% | [2] 96.2% | [3] 104% | [4] 104% | [5] 104% | [6] 113% | [7] 95.6% | [8] 102% | [9] 103% | [10] 119%

Cn1cc2c(c1)-c1c(sc3nc(-c4ccc(NC(=O)Nc5cc(C(C)(C)C)on5)cc4)cn13)CC2
active: [9] -3.49%
inactive: [1] 50.7% | [2] 51.8% | [3] 75.6% | [4] 16.7% | [5] 27.5% | [6] 42.8% | [7] 81.5% | [8] 64.5% | [10] 45.6%

N=c1c2cc(-c3ccccc3)oc2ncn1/N=C/c1ccccc1
inactive: [1] 98.1% | [2] 98.9% | [3] 94.5% | [4] 87.4% | [5] 57.6% | [6] 92% | [7] 42.1% | [8] 71.2% | [9] 78.6% | [10] 88.1%

Cc1ccc(NC(=O)N[C@@H](Cc2cc(F)cc(F)c2)C(=O)NC2C(=O)N3CCC[C@H]3C(=O)N3CCCC[C@H]3C(=O)N[C@@H](C)C(=O)N3C[C@H](C)C[C@H]3C(=O)O[C@H]2C)c(F)c1 (stereo not given in full)
inactive: [1] 35.2% | [3] 52.7% | [4] 33.8% | [5] 15.3% | [7] 19.7% | [8] 26.1% | [9] 40.7%
active: [2] 1.32% | [6] 4.3% | [10] -33.3%

O=C(c1ccc(O)cc1)[C@@H]1[C@@H]2CCCN2[C@@]2(C(=O)N(C(=O)c3ccc(F)cc3)c3ccccc32)[C@H]1c1ccc(F)cc1
inactive: [1] 98.5% | [2] 94.3% | [3] 98.6% | [4] 97.4% | [5] 99.6% | [6] 67% | [7] 93.7% | [8] 96.6% | [9] 100% | [10] 105%

CCn1c2ccc(/C=N/OCCCN(C)C)cc2c2cc(/C=N/OCCCN(C)C)ccc21
inactive: [2] 79.7% | [4] 62.5% | [6] 30.6%
active: [1] -5.99% | [3] -11.6% | [5] -3.59% | [7] -60.5% | [8] -67.8% | [9] -42.5% | [10] -55.6%

O=C(C[n+]1ccnc2ccccc21)c1ccc(O)c(O)c1
inactive: [1] 63.8% | [2] 71.1% | [3] 90.8% | [4] 90.7% | [5] 70.9% | [6] 64.8% | [8] 87.1% | [9] 44.3% | [10] 30.8%
active: [7] -5%

O=C(Nc1cc(Cl)cc(Cl)c1)Nc1ccc2oc(=O)ccc2c1
active: [1] -6.33% | [5] 1.17% | [6] -26.6% | [7] 6.05% | [10] -10.9%
inactive: [2] 32.7% | [3] 21.9% | [4] 40.5% | [8] 16.2% | [9] 23.9%

CC1(C)CC[C@]2(C(=O)N3CCCNCC3)CC[C@]3(C)C(=CC[C@@H]4[C@@]5(C)CCC(=O)C(C)(C)[C@@H]5CC[C@]43C)[C@H]2C1
inactive: [1] 101% | [2] 103% | [3] 101% | [4] 109% | [5] 106% | [6] 96.6% | [7] 98.6% | [8] 106% | [9] 99.5% | [10] 115%

CC[C@H](C)[C@H]1NC(=O)[C@@H]([C@H](O)C(C)C)NC(=O)[C@@H](C)N(C)C(=O)[C@H](C)N(C)C(=O)[C@H](CC(C)C)NC(=O)[C@H](CC(C)C)N(C)C(=O)[C@H](C)N(C)C1=O
active: [1] -2.85% | [2] -6.15% | [3] 5.75% | [4] -13.3% | [5] 1.46% | [6] -3.54% | [7] 1.44% | [8] 0.788% | [9] 0.205% | [10] -8.56%

O=C1Nc2ccc(Br)cc2/C1=N\c1nnc(-c2ccc(Cl)cc2)o1
inactive: [1] 79.8% | [2] 80.3% | [3] 94.2% | [4] 66% | [5] 46.3% | [6] 79.7% | [7] 59.8% | [8] 54% | [9] 91.4% | [10] 83.3%

N#C/C(=C\c1ccc(N2CCCCC2)cc1)C(=O)Nc1sc2c(c1C#N)CCC2
inactive: [1] 93.8% | [2] 88.1% | [3] 99.4% | [4] 94.7% | [5] 74.8% | [6] 89.4% | [7] 92.7% | [8] 90.6% | [9] 101% | [10] 118%

Cc1ccc(-c2cc(-c3cccc4ccccc34)n3c(n2)nc2ccccc23)cc1
inactive: [1] 82% | [2] 57.9% | [3] 90.6% | [4] 67.5% | [5] 21.9% | [6] 71.6% | [7] 76.9% | [8] 39.6% | [9] 47.6% | [10] 59.7%

CN1C(=O)N(C)C2Nn3c(s/c(=C\c4ccccn4)c3=O)=NC21 (stereo not given)
inactive: [1] 108% | [2] 103% | [3] 103% | [4] 100% | [5] 110% | [6] 107% | [7] 92.3% | [8] 103% | [9] 104% | [10] 110%

CCOC(=O)CC(=O)CSC1=NC2C(NN1)N(C)C(=O)N2C (stereo not given)
inactive: [1] 75.5% | [2] 100% | [3] 103% | [4] 107% | [5] 105% | [6] 88.7% | [7] 72.8% | [8] 102% | [9] 103% | [10] 108%

O=C1c2c(c3c4cc(Br)ccc4[nH]c3c3ccc4ccccc4c23)C(=O)N1CCN1CCNCC1
inactive: [1] 77.1% | [2] 87.6% | [3] 95.6% | [4] 60.9% | [5] 36.5% | [6] 82.5% | [7] 74.3% | [8] 54.4% | [9] 76.5% | [10] 86.5%

C#C[C@]1(O)CC[C@H]2[C@@H]3CC=C4c5sc(Nc6ccncc6)nc5CC[C@]4(C)[C@H]3CC[C@@]21C
inactive: [3] 31.7%
active: [1] 2.43% | [2] -4.76% | [4] -42.3% | [5] 4.53% | [6] 4.3% | [7] -37% | [8] -14.7% | [9] -60.2% | [10] -46.9%

CC(C)c1nn(-c2ccccc2)c(N2CCCCC2)c1/C=N/NC(N)=S
inactive: [1] 90.9% | [2] 88.2% | [3] 82.3% | [4] 101% | [5] 96.5% | [6] 64.6% | [7] 86.1% | [8] 79.2% | [9] 101% | [10] 97%

CCNC(=NCCCN(C)C)N/C(N)=N/c1nc2ccccc2s1
inactive: [1] 98.7% | [2] 92.7% | [3] 91.5% | [4] 82.4% | [5] 104% | [6] 58.1% | [7] 99.2% | [8] 89.8% | [9] 84.6% | [10] 78.7%

COc1cc2cc(Oc3ccc(NC(=O)Nc4cc(C(F)(F)F)cc(C(F)(F)F)c4)cc3)c(C)nc2cc1OCCN(C)C
inactive: [1] 104% | [2] 98.6% | [3] 109% | [4] 101% | [5] 107% | [6] 127% | [7] 102% | [8] 104% | [9] 106% | [10] 115%

COc1ccc(-c2cc(-c3ccc(Cl)cc3)nc3nc(N)nn23)cc1
inactive: [1] 108% | [2] 99.6% | [3] 102% | [4] 107% | [5] 107% | [6] 102% | [7] 93.9% | [8] 93.8% | [9] 87.7% | [10] 105%

COc1cc2c3c(n(CCCN4CCC[C@H]4C(N)=O)c(=O)c2cc1OC)-c1cc2c(cc1C3=O)OCO2
active: [1] -3.5% | [2] -15% | [4] -0.224% | [5] 0.252% | [9] -10.3%
inactive: [3] 26.1% | [6] 23.9% | [7] 22% | [8] 30.7% | [10] 16.4%

Cn1cc(-c2nn3cc(-c4cccnc4)nc3s2)c2ccccc21
inactive: [1] 30.1% | [2] 30.2% | [3] 55.3% | [4] 39.1% | [6] 26.1% | [8] 44% | [9] 59.7%
active: [5] 9.94% | [7] -12.9% | [10] -2.12%

Nc1nc(-c2cccc([N+](=O)[O-])c2)c(N=Nc2cccc(Cl)c2)s1
inactive: [1] 45.5% | [2] 58.5% | [3] 75.1% | [4] 46.3% | [5] 49.5% | [7] 26% | [8] 48.7% | [9] 47.3% | [10] 48.1%
active: [6] -13.7%

CC(C)N=C(N/C(N)=N/c1nc2ccccc2s1)NC(C)C
inactive: [1] 47.5% | [2] 67.2% | [3] 62.2% | [4] 55.4% | [5] 48.8% | [6] 30.8% | [7] 85.1% | [8] 69.3% | [9] 58.5% | [10] 55.6%

O=c1c2ccccc2nc(COc2ccccc2)n1/N=C/C=C/c1ccccc1
inactive: [1] 95.9% | [2] 98.1% | [3] 93% | [4] 98.6% | [5] 99.1% | [6] 102% | [7] 81.4% | [8] 100% | [9] 100% | [10] 113%
